Results as given in the supplement of paper PMC12636033.
± gives the standard deviation of the averaged measurements. Over roughly 33,000 sequences, “E-score (rank enrichment, -0.5 to 0.5)” has its median near -0.0028; the highest 2% begin near 0.23. The sample holds the highest values, similar sequences and a random draw of the others, so the mix is not that of the screen.

tested on: 2Sb-muMax20 (muMax20 with two 1,3-bis(methyl)benzene Cys staples, A13C/A17C and Q88C/A92C, C-terminal Lys); assay: PBM 8-mer E-score (E-score (rank enrichment, -0.5 to 0.5)); higher = stronger preferential binding
Procedure: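 Protein binding microarray (universal PBM chip covering all 10-mers in fixed probe flanks) with chemically synthesized human Max(13-93) bHLH-LZ analogs (not full-length Max) bearing noncanonical residues (hArg, Tha, Aib, Nle at 65) and aromatic Cys staples. Read-out per 8-mer (and its reverse complement): E-score (rank-based enrichment, -0.5 to 0.5) and Z-score of median probe intensity.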

Row | Sequence | PBM 8-mer E-score
1 | ACTATATC | 0.271 ± 0.019
2 | CGCTACCC | -0.0659 ± 0.038
3 | AGCGATCA | -0.298 ± 0.021
4 | CATTCATC | 0.0987 ± 0.029
5 | AATAACTA | 0.151 ± 0.013
6 | GTCAATTA | -0.0609 ± 0.042
7 | CCACGTCC | -0.141 ± 0.039
8 | CTTGCTGA | -0.0397 ± 0.039
9 | CAAAACTA | 0.062 ± 0.059
10 | ACAGAAAA | 0.083 ± 0.044
11 | AGATAACC | 0.0753 ± 0.022
12 | AAATAGAT | 0.24 ± 0.044
13 | ACAATAAC | 0.18 ± 0.04
14 | ACGTATGC | 0.238 ± 0.066
15 | GAACATAA | 0.198 ± 0.058
16 | AGTAACCC | 0.0955 ± 0.019
17 | CACCCCAG | 0.262 ± 0.015
18 | TATCCAAA | 0.103 ± 0.028
19 | AGTAATTA | 0.202 ± 0.03
20 | AAAAACAA | 0.158 ± 0.049
21 | CCCATCAC | 0.249 ± 0.026
22 | AAATTCCA | 0.243 ± 0.0059
23 | AGTGGGAA | 0.105 ± 0.12
24 | ATTTGGGC | 0.102 ± 0.069
25 | AGGCCACT | 0.129 ± 0.0082
26 | ATACAGTA | 0.223 ± 0.018

Row | Sequence | PBM 8-mer E-score
27 | GAGTCAGA | -0.0579 ± 0.039
28 | AAACGTGT | 0.0274 ± 0.017
29 | GTATATAA | 0.119 ± 0.015
30 | CATTTCCG | -0.0659 ± 0.0054
31 | ATTATACC | 0.237 ± 0.011
32 | CAGACACG | -0.0916 ± 0.036
33 | AGTATCCG | -0.139 ± 0.029
34 | AAATAGAA | -0.0324 ± 0.022
35 | ATAAATAG | 0.111 ± 0.04
36 | GCCAACTA | 0.0147 ± 0.076
37 | GATTACCC | 0.093 ± 0.041
38 | TAACGTTA | 0.0083 ± 0.027
39 | ATTGAAGG | 6e-05 ± 0.019
40 | AACACGTC | 0.0373 ± 0.11
41 | TACCTATA | 0.116 ± 0.032
42 | GGCTGTGA | -0.181 ± 0.072
43 | ATATTTTA | 0.238 ± 0.0056
44 | AGGTACAA | 0.0983 ± 0.038
45 | GGTCCCGA | -0.305 ± 0.042
46 | AGCCACAC | 0.111 ± 0.045
47 | AATAATGC | 0.213 ± 0.083
48 | ATAAGGAT | 0.277 ± 0.0071
49 | ACCGCCAC | -0.106 ± 0.0018
50 | CCTTACTC | 0.123 ± 0.032
51 | GGCTCGGA | -0.242 ± 0.019
52 | CGCCTCAA | 0.0117 ± 0.0089

Row | Sequence | PBM 8-mer E-score
53 | CGACGTGA | 0.0209 ± 0.0095
54 | ATCCAAGG | -0.161 ± 0.034
55 | ATTGATCA | 0.0679 ± 0.039
56 | GGGGTCAA | 0.109 ± 0.11
57 | ACGTTATA | 0.105 ± 0.0054
58 | CTGACCAC | -0.0726 ± 0.025
59 | GGAAATTA | 0.304 ± 0.016
60 | GATCGAGA | -0.0884 ± 0.04
61 | GTGTTTTA | 0.098 ± 0.036
62 | AATGACCC | 0.231 ± 0.0025
63 | CTAAAGCA | 0.097 ± 0.0042
64 | ATTCTGAA | 0.0149 ± 0.024
65 | CCCGCCCC | 0.241 ± 0.1
66 | ACATTCTC | -0.0346 ± 0.019
67 | CCTGCATC | -0.118 ± 0.02
68 | CAGTATTA | 0.28 ± 0.02
69 | CCATTCCG | -0.0949 ± 0.02
70 | ATTATACA | 0.0477 ± 0.0088
71 | AGGTGGGA | 0.13 ± 0.12
72 | ACATCATA | 0.243 ± 0.0089
73 | AGCGAATC | 0.0438 ± 0.019
74 | ACGTGGGG | 0.261 ± 0.045
75 | CTACCCAA | 0.085 ± 0.019
76 | TACACACA | 0.00095 ± 0.038
77 | ATTAATAG | 0.186 ± 0.045
78 | AGCTTCTG | -0.127 ± 0.071

Row | Sequence | PBM 8-mer E-score
79 | ATTCCTCC | 0.129 ± 0.052
80 | ATAATTTA | 0.235 ± 0.015
81 | AGAAATTA | 0.0685 ± 0.035
82 | CTATATTA | 0.153 ± 0.015
83 | CACTAGAG | -0.0261 ± 0.065
84 | AACAGCGA | -0.213 ± 0.047
85 | AAATATTC | 0.124 ± 0.084
86 | AACGGTGG | -0.0485 ± 0.0095
87 | ATAGCAAC | 0.031 ± 0.02
88 | GGGCGGAA | 0.111 ± 0.07
89 | CTTACTAC | 0.202 ± 0.032
90 | CATTAGTA | 0.0235 ± 0.027
91 | AAGCACAC | 0.0724 ± 0.00084
92 | GAAATGGC | 0.0246 ± 0.0079
93 | GGTAATTA | 0.24 ± 0.0065
94 | ATTAATGA | 0.278 ± 0.055
95 | CACCCCAC | 0.319 ± 0.067
96 | GACCTGGA | -0.164 ± 0.035
97 | ATCAATTA | 0.27 ± 0.01
98 | AGCACCTC | 0.00592 ± 0.042
99 | TATTAGAA | 0.259 ± 0.036
100 | CCCCATAA | 0.3007 ± 0.003
101 | ACAACAAA | 0.189 ± 0.045
102 | ATGCATCA | 0.332 ± 0.0056
103 | CATCCCAG | -0.121 ± 0.0081
104 | CCCCACCA | 0.162 ± 0.035

Row | Sequence | PBM 8-mer E-score
105 | GCCCTTGA | -0.0328 ± 0.041
106 | TAACGATA | 0.261 ± 0.025
107 | CCCGAGAG | -0.255 ± 0.041
108 | ACTCCCCA | 0.309 ± 0.0089
109 | AAGGTCCT | -0.112 ± 0.078
110 | AACAATTA | 0.2791 ± 0.0017
111 | GATGCGTA | 0.126 ± 0.054
112 | CGCGGGGA | 0.0556 ± 0.023
113 | CCGACAGG | -0.121 ± 0.008
114 | AAGATGCT | 0.0039 ± 0.035
115 | GAACGATA | 0.0756 ± 0.039
116 | AGGAATGA | 0.00801 ± 0.012
117 | CTATGGTC | -0.0714 ± 0.011
118 | AAACAAAC | 0.0967 ± 0.0062
119 | ACCGAGAG | -0.0606 ± 0.0036
120 | CTATCCTC | -0.015 ± 0.015
121 | GGAATGCC | -0.081 ± 0.011
122 | GTACTAAA | 0.0714 ± 0.032
123 | ATTGTACC | 0.178 ± 0.035
124 | GCGCCCCA | 0.0563 ± 0.082
125 | ATATGCCG | -0.076 ± 0.083
126 | GTCCCCAC | 0.0697 ± 0.074
127 | ACTTAAGA | 0.00227 ± 0.079
128 | CAGGTCCG | -0.237 ± 0.054
129 | CCCAATTC | 0.247 ± 0.0082
130 | CATAACTA | 0.0553 ± 0.058

Row | Sequence | PBM 8-mer E-score
131 | AGTATATC | 0.106 ± 0.013
132 | GGCACACA | -0.16 ± 0.044
133 | GGTGGGAA | 0.0964 ± 0.019
134 | AAAAAGTT | 0.16 ± 0.014
135 | CCCAATTA | 0.221 ± 0.021
136 | GCCGGTTA | -0.0245 ± 0.051
137 | AATGAATA | 0.156 ± 0.018
138 | CTAATCAC | 0.14 ± 0.0037
139 | CACACCAC | 0.0993 ± 0.072
140 | CATAGATA | 0.277 ± 0.041
141 | ATATATCA | 0.18 ± 0.048
142 | AATAAATG | 0.226 ± 0.0099
143 | GATGGACC | -0.139 ± 0.026
144 | CGTGCCCC | 0.0242 ± 0.014
145 | AAGGGAGG | 0.0917 ± 0.039
146 | CCGTATCG | -0.0355 ± 0.019
147 | GCGTGCAC | 0.164 ± 0.039
148 | CGCAGTAA | 0.0928 ± 0.087
149 | GTGTTTGA | 0.1 ± 0.029
150 | ATCGCGAG | 0.151 ± 0.049
151 | TGCGCGAA | 0.146 ± 0.011
152 | AGCCCCAA | 0.2458 ± 0.001
153 | AAGCTAGG | -0.00121 ± 0.038
154 | GATTAAGA | 0.129 ± 0.0066
155 | GCTCTCTA | -0.0575 ± 0.015
156 | GTGAGACA | 0.0265 ± 0.039

Row | Sequence | PBM 8-mer E-score
157 | ACAAATTA | 0.0394 ± 0.025
158 | CCCCTTGA | 0.27 ± 0.0079
159 | CGCCCACC | 0.312 ± 0.0061
160 | ACTATTAT | 0.194 ± 0.027
161 | ACACGTAG | 0.0467 ± 0.016
162 | CATGGCAA | -0.0308 ± 0.0076
163 | GTAATTGA | 0.0929 ± 0.019
164 | CATCCTAG | 0.0659 ± 0.037
165 | CGAGTCAG | -0.177 ± 0.05
166 | ATGCTTCC | -0.0299 ± 0.042
167 | ACTTGGGG | 0.3507 ± 0.0032
168 | CCCACTCC | 0.241 ± 0.017
169 | ATAACACG | 0.137 ± 0.063
170 | CCGAATTA | -0.0865 ± 0.076
171 | CACACAAA | 0.167 ± 0.033
172 | ACACGTTA | 0.08518 ± 0.00069
173 | ATCTGTCG | 0.089 ± 0.014
174 | ATGTGTAC | 0.107 ± 0.014
175 | CCCCGCCA | 0.309 ± 0.031
176 | CACATTGG | -0.033 ± 0.038
